# Measurements published in PMC7862700, “An all-to-all approach to the identification of sequence-specific readers for epigenetic DNA modifications on cytosine”.
# Columns and labels:
# Assay in all cases: DAPPL (digital affinity profiling via proximity ligation, sequencing); 10 mM Tris-HCl pH 7.5, 50 mM NaCl, 1 mM DTT, 4% glycerol, room temperature, 30 min; GST-TFs on glutathione beads, 16-mer random dsDNA library, 0.1% formaldehyde crosslink after washing; high values mean tight binding
# FEV = molecular target: T1, FEV (Homo sapiens, UniProt Q99581 1-238); settings: protein: recombinant; tags: N-terminal GST; dsDNA, one strand shown
# T1 sequence: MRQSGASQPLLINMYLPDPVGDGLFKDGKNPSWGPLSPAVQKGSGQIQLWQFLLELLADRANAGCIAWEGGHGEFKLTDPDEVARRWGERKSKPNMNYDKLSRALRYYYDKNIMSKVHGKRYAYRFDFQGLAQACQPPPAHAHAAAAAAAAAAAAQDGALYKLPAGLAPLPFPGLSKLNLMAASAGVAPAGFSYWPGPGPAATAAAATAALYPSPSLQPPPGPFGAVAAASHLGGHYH
# Outline: (§1)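 After expression in yeast as GST fusions, human transcription factors were bound to glutathione beads, DNA-barcoded and mixed with a tag-only sample. The pools were incubated with 200 nmole of a 16-mer random double-stranded DNA library in Tris/NaCl/DTT/glycerol buffer (30 min, room temperature), washed and crosslinked with 0.1% formaldehyde. Proximity ligation with BsaI/T4 ligase ran for 1 h at 37 °C, before PCR amplification and sequencing on an Illumina NextSeq500. Binding signal is a hexamer's read frequency for a factor divided by its frequency for the tag-only sample.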
# ETV5 = ETV5 (Homo sapiens, UniProt P41161 1-510); settings: protein: recombinant; tags: N-terminal GST; dsDNA, one strand shown
# Outline: as §1
# HSF1 = HSF1 (Homo sapiens, UniProt Q00613 1-529); settings: protein: recombinant; tags: N-terminal GST; chain copies: 3; dsDNA, one strand shown
# Outline: as §1
# SPIC = molecular target: T2, SPIC (Homo sapiens, UniProt Q8N5J4 1-248); settings: protein: recombinant; tags: N-terminal GST; dsDNA, one strand shown
# T2 sequence: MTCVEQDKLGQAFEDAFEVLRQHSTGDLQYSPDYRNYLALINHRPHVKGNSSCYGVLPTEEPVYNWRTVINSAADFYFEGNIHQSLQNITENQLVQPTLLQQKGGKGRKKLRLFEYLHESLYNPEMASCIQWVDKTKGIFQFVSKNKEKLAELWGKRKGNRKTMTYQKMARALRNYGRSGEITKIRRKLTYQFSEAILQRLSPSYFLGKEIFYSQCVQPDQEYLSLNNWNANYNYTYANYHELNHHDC
# Outline: as §1
# ELF4 = ELF4 (Homo sapiens, UniProt Q99607 1-663); settings: protein: recombinant; tags: N-terminal GST; dsDNA, one strand shown
# Outline: as §1
# ELK4 = molecular target: T3, ELK4 (Homo sapiens, UniProt P28324-2 1-405); settings: protein: recombinant; tags: N-terminal GST; dsDNA, one strand shown
# T3 sequence: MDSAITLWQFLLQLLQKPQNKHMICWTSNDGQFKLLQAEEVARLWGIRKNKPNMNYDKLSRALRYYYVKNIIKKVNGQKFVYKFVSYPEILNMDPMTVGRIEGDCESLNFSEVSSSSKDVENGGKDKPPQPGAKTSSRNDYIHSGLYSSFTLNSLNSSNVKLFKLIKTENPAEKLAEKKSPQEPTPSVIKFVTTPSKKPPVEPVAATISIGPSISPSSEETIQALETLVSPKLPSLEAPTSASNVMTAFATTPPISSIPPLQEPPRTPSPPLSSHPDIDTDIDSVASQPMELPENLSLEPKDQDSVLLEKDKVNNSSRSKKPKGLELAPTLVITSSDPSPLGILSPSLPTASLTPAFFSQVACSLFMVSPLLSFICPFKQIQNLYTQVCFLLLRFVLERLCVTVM
# Outline: as §1
# ETV2 = molecular target: T4, ETV2 (Homo sapiens, UniProt O00321 1-342); settings: protein: recombinant; tags: N-terminal GST; dsDNA, one strand shown
# T4 sequence: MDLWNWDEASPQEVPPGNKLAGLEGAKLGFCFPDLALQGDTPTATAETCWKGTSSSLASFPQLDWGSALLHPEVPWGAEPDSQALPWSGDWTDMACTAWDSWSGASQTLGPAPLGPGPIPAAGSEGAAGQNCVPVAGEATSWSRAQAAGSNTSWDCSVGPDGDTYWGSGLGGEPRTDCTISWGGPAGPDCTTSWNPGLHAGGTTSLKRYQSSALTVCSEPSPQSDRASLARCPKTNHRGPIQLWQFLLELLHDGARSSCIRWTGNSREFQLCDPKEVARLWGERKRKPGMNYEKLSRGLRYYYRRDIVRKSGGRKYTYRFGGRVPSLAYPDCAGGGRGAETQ
# Outline: as §1
# ELF3 = molecular target: T5, ELF3 (Homo sapiens, UniProt P78545 1-371); settings: protein: recombinant; tags: N-terminal GST; dsDNA, one strand shown
# T5 sequence: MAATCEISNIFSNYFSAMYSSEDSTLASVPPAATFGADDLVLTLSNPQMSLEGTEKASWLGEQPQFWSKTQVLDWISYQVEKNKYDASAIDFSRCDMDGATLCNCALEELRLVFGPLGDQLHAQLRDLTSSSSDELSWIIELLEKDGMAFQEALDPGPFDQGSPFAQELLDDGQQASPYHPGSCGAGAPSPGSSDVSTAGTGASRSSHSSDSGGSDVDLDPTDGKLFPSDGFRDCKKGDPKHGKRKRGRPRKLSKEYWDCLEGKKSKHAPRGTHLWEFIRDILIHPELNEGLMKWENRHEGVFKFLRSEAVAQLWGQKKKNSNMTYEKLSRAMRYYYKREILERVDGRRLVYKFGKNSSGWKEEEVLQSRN
# Outline: as §1
# CRX = CRX (Homo sapiens, UniProt O43186 1-299); settings: protein: recombinant; tags: N-terminal GST; dsDNA, one strand shown
# Outline: as §1
# ETV1 = ETV1 (Homo sapiens, UniProt P50549 1-477); settings: protein: recombinant; tags: N-terminal GST; dsDNA, one strand shown
# Outline: as §1
# ERF = molecular target: T6, ERF (Homo sapiens, UniProt P50548 1-548); settings: protein: recombinant; tags: N-terminal GST; dsDNA, one strand shown
# T6 sequence: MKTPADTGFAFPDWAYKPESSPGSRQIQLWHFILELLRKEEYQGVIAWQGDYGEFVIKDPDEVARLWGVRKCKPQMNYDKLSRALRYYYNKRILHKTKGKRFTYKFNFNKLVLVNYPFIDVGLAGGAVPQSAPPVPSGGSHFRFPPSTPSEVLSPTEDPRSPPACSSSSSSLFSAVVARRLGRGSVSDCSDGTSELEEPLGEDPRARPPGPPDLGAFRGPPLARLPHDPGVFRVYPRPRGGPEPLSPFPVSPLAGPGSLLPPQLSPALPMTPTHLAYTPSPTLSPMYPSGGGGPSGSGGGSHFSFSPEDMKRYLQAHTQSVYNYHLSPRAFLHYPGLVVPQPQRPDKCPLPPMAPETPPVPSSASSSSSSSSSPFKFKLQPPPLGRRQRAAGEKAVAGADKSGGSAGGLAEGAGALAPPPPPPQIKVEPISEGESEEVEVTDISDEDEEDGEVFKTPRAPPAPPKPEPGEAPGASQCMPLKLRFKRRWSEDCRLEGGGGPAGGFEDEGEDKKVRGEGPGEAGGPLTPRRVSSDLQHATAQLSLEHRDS
# Outline: as §1
# ETV3L = molecular target: T7, ETV3L (Homo sapiens, UniProt Q6ZN32 1-361); settings: protein: recombinant; tags: N-terminal GST; dsDNA, one strand shown
# T7 sequence: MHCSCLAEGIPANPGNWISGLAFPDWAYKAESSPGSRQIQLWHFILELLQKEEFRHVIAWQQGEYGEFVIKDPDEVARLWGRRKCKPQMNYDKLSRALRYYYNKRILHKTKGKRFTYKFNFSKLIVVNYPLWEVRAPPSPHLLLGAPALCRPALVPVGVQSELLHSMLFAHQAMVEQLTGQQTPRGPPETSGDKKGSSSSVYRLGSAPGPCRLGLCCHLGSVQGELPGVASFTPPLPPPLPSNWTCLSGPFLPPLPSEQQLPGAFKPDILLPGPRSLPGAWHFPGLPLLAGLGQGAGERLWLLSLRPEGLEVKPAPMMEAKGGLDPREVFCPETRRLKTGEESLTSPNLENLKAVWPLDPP
# Outline: as §1
# ETS2 = molecular target: T8, ETS2 (Homo sapiens, UniProt P15036 1-469); settings: protein: recombinant; tags: N-terminal GST; dsDNA, one strand shown
# T8 sequence: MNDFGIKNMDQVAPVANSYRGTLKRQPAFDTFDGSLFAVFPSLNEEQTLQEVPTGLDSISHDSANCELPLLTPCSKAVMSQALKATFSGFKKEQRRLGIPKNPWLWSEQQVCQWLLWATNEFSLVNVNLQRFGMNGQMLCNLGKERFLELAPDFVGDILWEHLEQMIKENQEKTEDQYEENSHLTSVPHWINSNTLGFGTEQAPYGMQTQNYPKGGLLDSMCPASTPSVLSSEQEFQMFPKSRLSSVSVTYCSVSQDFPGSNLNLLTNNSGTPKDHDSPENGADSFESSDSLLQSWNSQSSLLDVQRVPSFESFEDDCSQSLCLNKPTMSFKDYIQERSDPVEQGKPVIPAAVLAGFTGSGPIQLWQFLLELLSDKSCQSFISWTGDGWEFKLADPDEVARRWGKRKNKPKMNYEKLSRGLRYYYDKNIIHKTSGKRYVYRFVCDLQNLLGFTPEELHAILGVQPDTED
# Outline: as §1
# SPDEF = molecular target: T9, SPDEF (Homo sapiens, UniProt O95238 1-335); settings: protein: recombinant; tags: N-terminal GST; dsDNA, one strand shown
# T9 sequence: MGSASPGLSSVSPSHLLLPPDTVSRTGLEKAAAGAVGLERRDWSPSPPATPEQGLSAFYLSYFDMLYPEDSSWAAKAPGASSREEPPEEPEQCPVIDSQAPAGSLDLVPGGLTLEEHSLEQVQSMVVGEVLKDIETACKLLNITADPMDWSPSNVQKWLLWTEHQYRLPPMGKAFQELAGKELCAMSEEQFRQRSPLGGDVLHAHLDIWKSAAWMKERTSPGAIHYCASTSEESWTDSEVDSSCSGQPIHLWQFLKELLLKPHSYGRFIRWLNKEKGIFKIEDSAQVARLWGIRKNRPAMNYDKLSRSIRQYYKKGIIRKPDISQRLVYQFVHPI
# Outline: as §1
# ETV7 = molecular target: T10, ETV7 (Homo sapiens, UniProt Q9Y603 1-341); settings: protein: recombinant; tags: N-terminal GST; dsDNA, one strand shown
# T10 sequence: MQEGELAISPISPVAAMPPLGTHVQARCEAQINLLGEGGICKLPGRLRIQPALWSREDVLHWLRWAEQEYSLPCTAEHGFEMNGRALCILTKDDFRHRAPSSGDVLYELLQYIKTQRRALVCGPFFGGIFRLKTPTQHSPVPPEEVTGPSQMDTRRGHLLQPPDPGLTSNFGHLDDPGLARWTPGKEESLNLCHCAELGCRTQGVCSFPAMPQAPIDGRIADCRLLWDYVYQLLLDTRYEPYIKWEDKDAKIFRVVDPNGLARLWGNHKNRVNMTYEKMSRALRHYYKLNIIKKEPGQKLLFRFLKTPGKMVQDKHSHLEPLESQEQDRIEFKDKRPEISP
# Outline: as §1
# ELF5 = molecular target: T11, ELF5 (Homo sapiens, UniProt Q9UKW6-2 1-255); settings: protein: recombinant; tags: N-terminal GST; dsDNA, one strand shown
# T11 sequence: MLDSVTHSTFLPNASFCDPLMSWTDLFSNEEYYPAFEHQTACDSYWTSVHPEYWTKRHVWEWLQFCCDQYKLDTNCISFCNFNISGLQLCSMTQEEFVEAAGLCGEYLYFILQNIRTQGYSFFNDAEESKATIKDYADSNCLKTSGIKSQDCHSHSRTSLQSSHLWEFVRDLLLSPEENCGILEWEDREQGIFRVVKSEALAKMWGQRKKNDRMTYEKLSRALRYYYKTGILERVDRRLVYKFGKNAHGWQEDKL
# Outline: as §1
# ETV3 = molecular target: T12, ETV3 (Homo sapiens, UniProt P41162-2 1-143); settings: protein: recombinant; tags: N-terminal GST; dsDNA, one strand shown
# T12 sequence: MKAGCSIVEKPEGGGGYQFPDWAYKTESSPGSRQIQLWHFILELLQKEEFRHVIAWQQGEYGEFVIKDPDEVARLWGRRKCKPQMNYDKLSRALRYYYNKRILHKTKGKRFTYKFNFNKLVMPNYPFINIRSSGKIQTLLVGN
# Outline: as §1
# ETV6 = ETV6 (Homo sapiens, UniProt P41212 1-452); settings: protein: recombinant; tags: N-terminal GST; dsDNA, one strand shown
# Outline: as §1
# Chain of ETV1 (P50549 whole entry): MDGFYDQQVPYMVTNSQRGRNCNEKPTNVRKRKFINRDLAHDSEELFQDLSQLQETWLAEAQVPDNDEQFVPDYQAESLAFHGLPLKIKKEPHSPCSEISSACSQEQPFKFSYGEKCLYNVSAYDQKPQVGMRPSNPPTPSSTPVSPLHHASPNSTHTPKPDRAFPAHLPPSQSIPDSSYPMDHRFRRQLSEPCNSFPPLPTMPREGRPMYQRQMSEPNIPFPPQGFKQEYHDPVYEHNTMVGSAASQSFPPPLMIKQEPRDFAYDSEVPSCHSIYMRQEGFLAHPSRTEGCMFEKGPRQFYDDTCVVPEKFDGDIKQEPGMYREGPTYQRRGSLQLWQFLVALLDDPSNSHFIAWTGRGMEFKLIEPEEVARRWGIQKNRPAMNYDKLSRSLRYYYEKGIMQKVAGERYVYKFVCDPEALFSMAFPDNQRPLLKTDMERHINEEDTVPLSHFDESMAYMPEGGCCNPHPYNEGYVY
# Chain of CRX (O43186 whole entry): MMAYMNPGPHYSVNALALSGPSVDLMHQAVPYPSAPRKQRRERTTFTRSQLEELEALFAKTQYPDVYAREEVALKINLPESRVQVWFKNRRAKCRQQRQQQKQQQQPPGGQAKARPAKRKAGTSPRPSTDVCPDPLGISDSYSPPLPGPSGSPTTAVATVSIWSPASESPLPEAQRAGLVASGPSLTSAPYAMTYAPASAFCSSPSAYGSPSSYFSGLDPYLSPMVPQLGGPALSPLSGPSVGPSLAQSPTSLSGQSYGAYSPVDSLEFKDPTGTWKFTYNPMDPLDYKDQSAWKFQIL
# Chain of ETV6 (P41212 whole entry): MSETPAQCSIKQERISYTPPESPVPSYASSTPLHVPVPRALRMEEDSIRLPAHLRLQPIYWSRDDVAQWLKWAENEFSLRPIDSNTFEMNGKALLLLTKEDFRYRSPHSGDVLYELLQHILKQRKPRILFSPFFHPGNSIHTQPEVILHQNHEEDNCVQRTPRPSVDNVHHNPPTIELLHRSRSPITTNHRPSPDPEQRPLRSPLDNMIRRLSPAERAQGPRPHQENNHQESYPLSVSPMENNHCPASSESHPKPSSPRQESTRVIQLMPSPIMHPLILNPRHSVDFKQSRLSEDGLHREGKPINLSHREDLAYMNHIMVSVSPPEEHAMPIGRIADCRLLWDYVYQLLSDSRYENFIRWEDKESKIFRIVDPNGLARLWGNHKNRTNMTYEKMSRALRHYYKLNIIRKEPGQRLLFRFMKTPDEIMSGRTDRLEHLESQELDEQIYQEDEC
# Chain of HSF1 (Q00613 whole entry): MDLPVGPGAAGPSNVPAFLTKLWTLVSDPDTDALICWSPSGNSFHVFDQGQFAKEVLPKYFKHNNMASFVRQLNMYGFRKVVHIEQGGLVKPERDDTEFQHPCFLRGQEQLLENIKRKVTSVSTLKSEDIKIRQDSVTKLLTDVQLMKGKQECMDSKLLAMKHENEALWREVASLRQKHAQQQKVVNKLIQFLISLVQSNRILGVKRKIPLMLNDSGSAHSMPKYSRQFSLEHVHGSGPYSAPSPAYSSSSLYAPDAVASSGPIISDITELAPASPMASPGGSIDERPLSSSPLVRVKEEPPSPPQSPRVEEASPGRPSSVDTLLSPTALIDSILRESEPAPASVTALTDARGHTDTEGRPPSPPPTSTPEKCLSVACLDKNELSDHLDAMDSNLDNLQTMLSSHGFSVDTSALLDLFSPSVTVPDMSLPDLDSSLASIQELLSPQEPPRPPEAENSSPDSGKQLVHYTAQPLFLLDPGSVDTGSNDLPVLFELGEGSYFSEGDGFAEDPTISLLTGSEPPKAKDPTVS
# Chain of ETV5 (P41161 whole entry): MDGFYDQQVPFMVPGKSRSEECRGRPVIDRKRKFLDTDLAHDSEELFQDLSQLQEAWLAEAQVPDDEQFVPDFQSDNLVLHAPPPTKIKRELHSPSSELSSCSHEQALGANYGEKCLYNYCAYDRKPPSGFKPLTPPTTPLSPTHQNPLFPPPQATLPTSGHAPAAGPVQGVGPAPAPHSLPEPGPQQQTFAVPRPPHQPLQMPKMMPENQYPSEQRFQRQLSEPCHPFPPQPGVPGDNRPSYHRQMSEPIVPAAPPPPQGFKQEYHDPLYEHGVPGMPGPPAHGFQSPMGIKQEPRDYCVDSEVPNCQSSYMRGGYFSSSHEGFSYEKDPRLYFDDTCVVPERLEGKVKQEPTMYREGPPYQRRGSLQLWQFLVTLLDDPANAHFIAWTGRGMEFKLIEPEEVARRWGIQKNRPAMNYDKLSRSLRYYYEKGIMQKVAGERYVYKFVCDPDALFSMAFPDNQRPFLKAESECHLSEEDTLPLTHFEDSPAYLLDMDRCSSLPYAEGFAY
# Chain of ELF4 (Q99607 whole entry): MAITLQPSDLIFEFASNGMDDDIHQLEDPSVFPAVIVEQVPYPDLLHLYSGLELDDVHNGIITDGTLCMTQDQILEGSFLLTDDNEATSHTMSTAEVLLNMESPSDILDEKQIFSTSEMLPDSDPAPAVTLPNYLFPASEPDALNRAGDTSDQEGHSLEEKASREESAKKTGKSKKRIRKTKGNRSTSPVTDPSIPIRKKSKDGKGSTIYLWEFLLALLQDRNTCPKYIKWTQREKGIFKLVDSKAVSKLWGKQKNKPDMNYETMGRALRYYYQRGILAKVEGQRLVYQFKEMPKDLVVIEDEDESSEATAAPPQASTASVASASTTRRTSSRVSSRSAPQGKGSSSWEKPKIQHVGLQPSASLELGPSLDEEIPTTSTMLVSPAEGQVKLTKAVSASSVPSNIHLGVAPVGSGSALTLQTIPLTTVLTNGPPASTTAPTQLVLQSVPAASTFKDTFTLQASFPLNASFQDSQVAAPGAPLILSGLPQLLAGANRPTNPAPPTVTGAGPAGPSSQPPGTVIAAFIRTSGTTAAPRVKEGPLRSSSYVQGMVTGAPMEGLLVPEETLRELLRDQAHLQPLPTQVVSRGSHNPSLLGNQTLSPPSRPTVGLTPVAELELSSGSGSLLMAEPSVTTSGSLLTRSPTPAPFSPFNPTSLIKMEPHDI
sequence,measurement,setting,value
GCTCTA,binding signal,FEV,"1.15 fold enrichment (6-mer frequency, TF over GST control)"
same,binding signal,ETV5,"1.21 fold enrichment (6-mer frequency, TF over GST control)"
same,binding signal,HSF1,"1.34 fold enrichment (6-mer frequency, TF over GST control)"
same,binding signal,SPIC,"1.26 fold enrichment (6-mer frequency, TF over GST control)"
same,binding signal,ELF4,"1.21 fold enrichment (6-mer frequency, TF over GST control)"
same,binding signal,ELK4,"1.07 fold enrichment (6-mer frequency, TF over GST control)"
same,binding signal,ETV2,"1.19 fold enrichment (6-mer frequency, TF over GST control)"
same,binding signal,ELF3,"1.28 fold enrichment (6-mer frequency, TF over GST control)"
same,binding signal,CRX,"1.36 fold enrichment (6-mer frequency, TF over GST control)"
same,binding signal,ETV1,"1.11 fold enrichment (6-mer frequency, TF over GST control)"
same,binding signal,ERF,"1.27 fold enrichment (6-mer frequency, TF over GST control)"
same,binding signal,ETV3L,"1.24 fold enrichment (6-mer frequency, TF over GST control)"
same,binding signal,ETS2,"1.16 fold enrichment (6-mer frequency, TF over GST control)"
same,binding signal,SPDEF,"1.15 fold enrichment (6-mer frequency, TF over GST control)"
same,binding signal,ETV7,"1.19 fold enrichment (6-mer frequency, TF over GST control)"
same,binding signal,ELF5,"1.14 fold enrichment (6-mer frequency, TF over GST control)"
same,binding signal,ETV3,"1.1 fold enrichment (6-mer frequency, TF over GST control)"
same,binding signal,ETV6,"1.09 fold enrichment (6-mer frequency, TF over GST control)"
